VP16 counter: counter-screen for ROR gamma inhibitors: Gal4-VP16 reporter | 310,000 tested, 3.5% active | Potency, µM (series often up to 53.6 µM), most hits filed as inhibitors | Drosophila S2 Gal4-VP16 UAS-luciferase, luminescence, 20 h;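 further: Gal4-VP16 expression switched on by copper sulfate through the metallothionein promoter; nearly all actives have a fitted effect of over 50% in size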
PLK1 PBD block: blocks phosphopeptide binding to human PLK1 polo-box domain; Plk1 PBD binding of FITC phosphopeptide, fluorescence polarization; AID 720504; P53350; Potency, µM, usual class: inhibitors; 360,000 tested, 2.8% active; further: series mostly up to about 57 µM; nearly all actives have a fitted effect of over 65% in size
Sfp inh: Sfp phosphopantetheinyl transferase inhibition; Q9F4F7; 310,000 tested, 3.5% active; Potency, µM, actives largely listed as inhibitors; Biochemical Sfp PPTase activity, qHTS;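 further: the enzyme is Sfp with the accession as filed and its product quenches rhodamine fluorescence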
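Fluorescence-quenching assay with 15 nM Sfp, 5 uM rhodamine-CoA and 12.5 uM BHQ-2-labelled ybbR peptide in pH 7.6 Hepes/MgCl2 buffer. Enzyme was pre-incubated with compound for 15 min at room temperature. Rate was taken from the 30-min fluorescence change (525/598 nm).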
ALDH1A1 inh: ALDH1A1 (human) enzyme inhibition | P00352 | Purified ALDH1A1, NADH fluorescence, propionaldehyde substrate | Potency, µM (top dose mostly 75.3 µM), most hits filed as inhibitors | 220,000 tested, 7.3% active | AID 1030; active means well fitted inhibition curve with a large enough effect, not every such curve was filed as active; inconclusive means small, poorly fitted or top-dose-only effect, or another doubt; inactive means no such curve, though single readings can be large or run the other way
RORgamma inh: blocks mouse ROR gamma transcriptional activity; Drosophila S2 Gal4-RORgamma UAS-luciferase reporter, 20 h; Potency, µM (titrated, usually from 53.6 µM), hits mostly inhibitors; P51450; AID 2551; 310,000 tested, 5.4% active; further: nearly all actives have a fitted effect of over 60% in size
Target sequence (P51450 whole entry, looked up, the tested form may be a part): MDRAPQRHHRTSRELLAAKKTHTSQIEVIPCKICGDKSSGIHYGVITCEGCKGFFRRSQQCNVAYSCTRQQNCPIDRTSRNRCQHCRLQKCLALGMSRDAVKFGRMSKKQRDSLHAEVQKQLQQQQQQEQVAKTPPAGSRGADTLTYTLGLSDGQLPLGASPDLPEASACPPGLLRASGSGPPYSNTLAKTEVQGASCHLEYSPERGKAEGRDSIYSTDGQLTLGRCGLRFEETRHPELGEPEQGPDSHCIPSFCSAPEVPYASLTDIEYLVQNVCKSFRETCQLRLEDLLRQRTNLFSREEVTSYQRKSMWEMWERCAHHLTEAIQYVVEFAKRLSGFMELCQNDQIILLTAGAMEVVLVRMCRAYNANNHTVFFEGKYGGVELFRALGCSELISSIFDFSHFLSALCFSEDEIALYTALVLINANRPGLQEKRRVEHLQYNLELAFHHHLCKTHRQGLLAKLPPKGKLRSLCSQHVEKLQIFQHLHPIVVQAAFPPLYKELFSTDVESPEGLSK
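Luciferase reporter read in Schneider cells carrying Gal4-RORγ (mouse) and UAS-Photinus luciferase; cells given compound 1 h before 700 uM copper sulfate induction, then incubated 20 h at ambient temperature.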
A number is an active result; [ ] = another dose, or the depositor's remark. Only some compounds are listed: those with a hit (about 12% of all), similar ones and a draw of the others. Unless noted, the call rests on the fitted dose curve; in most records, active means well fitted curve in the direction sought with a large enough effect; inconclusive means small, poorly fitted or top-dose-only effect, or another doubt; inactive means no such curve, though single readings can be large; an effect the other way counts as inactive or inconclusive.

For COc1ccccc1-c1ccc2c(c1)C(C)(Cc1cccc(C#N)c1)C(=O)N2 (stereo not given) the results were PLK1 PBD block inactive.
`Cc1cccc(C)c1Nc1nc2ccccc2o1` gave VP16 counter inconclusive, PLK1 PBD block inactive, Sfp inh inactive, ALDH1A1 inh inactive and RORgamma inh 15.8µM.
C/C(=N\NC(=O)Cn1c(-c2ccccn2)nc2ccccc21)c1ccccc1 was read as VP16 counter inactive, PLK1 PBD block inactive, Sfp inh inactive, ALDH1A1 inh inactive and RORgamma inh inactive.
COC(=O)C(NC(=O)c1ccccc1)=C(C)C was read as VP16 counter inactive, PLK1 PBD block 3.36µM, Sfp inh inactive, ALDH1A1 inh inactive and RORgamma inh inactive.
`Cc1ccc(CNC(=O)[C@H](C)[C@@H]2C[C@@]2(C)[C@@H](NC(=O)OCc2ccccc2)c2ccccc2)c(F)c1F` gave VP16 counter inactive, Sfp inh inactive, ALDH1A1 inh inactive and RORgamma inh inactive.
`N#CC1=C(N)C2=CCCC[C@H]2[C@H](c2cccc(F)c2)C1(C#N)C#N` gave VP16 counter inconclusive, PLK1 PBD block inactive, Sfp inh inactive, ALDH1A1 inh inconclusive and RORgamma inh inconclusive.
For O=C(COc1ccccc1Cl)N1CCN(c2ccc(F)cc2)CC1 the results were VP16 counter inactive, PLK1 PBD block inactive, Sfp inh inactive, ALDH1A1 inh inactive and RORgamma inh inactive.
`Clc1cccc(Cl)c1Cn1cnc2c(NCc3ccco3)ncnc21` gave VP16 counter inactive, PLK1 PBD block inactive, Sfp inh inactive, ALDH1A1 inh inactive and RORgamma inh inactive.
For CCS(=O)(=O)Nc1cccc(C2=NN(S(=O)(=O)c3ccc(C)cc3)C(c3cccs3)C2)c1 (stereo not given) the results were VP16 counter inactive, PLK1 PBD block inactive, Sfp inh inactive, ALDH1A1 inh 5.01µM and RORgamma inh inactive.
`O=[N+]([O-])c1ccc(NN=Cc2ccccc2)nc1` gave PLK1 PBD block inactive.
Screening CCc1c(C)c(C#N)c2nc3ccccc3n2c1-n1nc(C)cc1C returned VP16 counter inactive, PLK1 PBD block inactive, Sfp inh inactive, ALDH1A1 inh inconclusive and RORgamma inh inactive.
CCCCC(=O)N1C(C)CCC1C (stereo not given) was read as PLK1 PBD block 23.8µM.
Cc1cccc(/C=N/n2c(COc3ccccc3)n[nH]c2=S)c1 was read as VP16 counter inconclusive, PLK1 PBD block 24µM, Sfp inh 56µM and RORgamma inh 7.1µM.
C/C(CC(=O)Nc1cccc(Cl)c1Cl)=N\NC(=O)c1ccccc1N was read as VP16 counter inactive, PLK1 PBD block inactive, Sfp inh inactive, ALDH1A1 inh inconclusive and RORgamma inh 12.6µM.
`O=C(Nc1ccc(N2CCCC2)cc1)C(Cl)c1ccccc1` (stereo not given) gave VP16 counter inactive, PLK1 PBD block inactive, Sfp inh 44.7µM, ALDH1A1 inh inconclusive and RORgamma inh inactive.
`Cc1ccccc1-c1cnc(C(O)c2ccc(-c3ccccc3)cc2)[nH]1` (stereo not given) gave PLK1 PBD block inactive.
For N#Cc1ccc(CN2CC3(CCN(C(=O)c4csnn4)CC3)C2)cc1 the results were VP16 counter inactive, Sfp inh inactive, ALDH1A1 inh inactive and RORgamma inh inactive.
COC(CNC(=O)c1ccc2c(=O)n(Cc3ccc(Cl)cc3)c(=S)[nH]c2c1)OC was read as VP16 counter inactive, PLK1 PBD block inactive, Sfp inh inactive and RORgamma inh inconclusive.
NC(=O)N/N=C/c1ccc(-c2ccc(S(=O)(=O)Nc3ncccn3)cc2)o1 was read as PLK1 PBD block inactive.
Screening O=C(c1ccco1)N1CCN(C(c2ccccn2)c2nnnn2C2CCCC2)CC1 (stereo not given) returned VP16 counter inactive, PLK1 PBD block inactive, Sfp inh inactive, ALDH1A1 inh 12.6µM and RORgamma inh inactive.
`COCC(=O)OCC(=O)Nc1ccc(Cl)cc1[N+](=O)[O-]` gave VP16 counter inconclusive, PLK1 PBD block inactive, Sfp inh inactive, ALDH1A1 inh inactive and RORgamma inh inactive.
`COc1cc(/C=C/C(=O)OCC(=O)c2ccc3c(c2)NC(=O)CO3)ccc1OC(F)F` gave PLK1 PBD block 18.9µM.
Screening Cn1nc(-c2ccc(OCC(=O)Nc3cccnc3)cc2)c2ccccc2c1=O returned VP16 counter 16µM, PLK1 PBD block inactive, Sfp inh inactive, ALDH1A1 inh inactive and RORgamma inh 1.8µM.
`COc1ccc(NS(=O)(=O)c2cc(NC(=O)c3cccs3)ccc2N2CCCC2)cc1` gave VP16 counter inactive, PLK1 PBD block inactive, Sfp inh inactive, ALDH1A1 inh inconclusive and RORgamma inh inactive.
Screening CCOC(=O)Cn1c(=O)oc2cc(S(=O)(=O)NCCCc3ccccc3)ccc21 returned VP16 counter 13µM, PLK1 PBD block inactive, Sfp inh inactive, ALDH1A1 inh inconclusive and RORgamma inh inconclusive.
`Cc1ccc(S(=O)(=O)N(C)C)cc1NC(=S)N1CCc2ccccc21` gave VP16 counter inactive, PLK1 PBD block inactive, Sfp inh inactive, ALDH1A1 inh 25.1µM and RORgamma inh 10µM.
Screening Nc1ncnc2c1ncn2[C@@H]1O[C@H](C(=O)NCc2ccc(OC(F)(F)F)cc2)[C@@H](O)[C@H]1O returned PLK1 PBD block inactive.
`Cc1cccc(-c2cnc(C(O)c3ccc(-c4ccccc4)cc3)[nH]2)c1` (stereo not given) gave PLK1 PBD block inactive.
Screening COc1ccc(C2c3cc(OC)c(OC)cc3CC3C(=O)OCC32)cc1OC (stereo not given) returned PLK1 PBD block inactive.
For COc1ccc(-c2csc(NC(=S)NC(=O)/C=C/c3ccco3)n2)cc1OC the results were VP16 counter 14µM, PLK1 PBD block inactive, Sfp inh inactive, ALDH1A1 inh inactive and RORgamma inh 7.9µM.
